Binding signal data for one sequence are collected here from article PMC7862700, “An all-to-all approach to the identification of sequence-specific readers for epigenetic DNA modifications on cytosine”.

What all share (assay): DAPPL (digital affinity profiling via proximity ligation, sequencing); 10 mM Tris-HCl pH 7.5, 50 mM NaCl, 1 mM DTT, 4% glycerol, room temperature, 30 min; GST-TFs on glutathione beads, 16-mer random dsDNA library, 0.1% formaldehyde crosslink after washing; high values mean tight binding
Holding throughout (conditions): protein: recombinant; tags: N-terminal GST; dsDNA, one strand shown

One assay has as its target ELF1 (Homo sapiens, UniProt P32519 1-619). The gist of the method: (§1)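 Each value of binding signal is a hexamer's read frequency for a factor divided by the same hexamer's frequency in the tag-only sample. Barcoded, bead-captured GST fusions of human transcription factors made in yeast were pooled with that sample and incubated with 200 nmole of a random double-stranded 16-mer DNA library in Tris/NaCl/DTT/glycerol buffer at room temperature for 30 min. Washing, 0.1% formaldehyde crosslinking, proximity ligation, PCR and Illumina NextSeq500 sequencing followed.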

A further assay has as its target T1, EHF (Homo sapiens, UniProt Q9NZC4 1-300).
T1 sequence: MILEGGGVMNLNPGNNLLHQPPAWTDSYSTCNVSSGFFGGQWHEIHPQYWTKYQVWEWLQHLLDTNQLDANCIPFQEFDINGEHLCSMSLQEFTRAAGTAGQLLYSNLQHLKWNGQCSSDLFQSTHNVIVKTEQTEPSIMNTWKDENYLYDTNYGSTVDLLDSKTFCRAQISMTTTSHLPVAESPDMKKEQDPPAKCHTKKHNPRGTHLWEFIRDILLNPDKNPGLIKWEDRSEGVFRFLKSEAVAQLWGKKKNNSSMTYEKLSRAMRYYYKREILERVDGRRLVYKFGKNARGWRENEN
A digest of the protocol: as §1

The target in another assay is SPI1 (Homo sapiens, UniProt P17947 1-270). A digest of the protocol:
as §1

For another assay, the target named is T2, SPIC (Homo sapiens, UniProt Q8N5J4 1-248).
T2 sequence: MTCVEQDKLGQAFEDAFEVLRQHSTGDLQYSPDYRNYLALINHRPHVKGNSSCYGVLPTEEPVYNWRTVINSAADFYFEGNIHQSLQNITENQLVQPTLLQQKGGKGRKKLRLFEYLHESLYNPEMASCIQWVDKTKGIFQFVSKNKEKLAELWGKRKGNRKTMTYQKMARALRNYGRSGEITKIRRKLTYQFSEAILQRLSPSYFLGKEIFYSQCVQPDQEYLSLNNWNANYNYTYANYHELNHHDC
A digest of the protocol:
as §1

A further assay addresses ELF4 (Homo sapiens, UniProt Q99607 1-663). A digest of the protocol: as §1
The next assay has as its target T3, ELK4 (Homo sapiens, UniProt P28324-2 1-405).
T3 sequence: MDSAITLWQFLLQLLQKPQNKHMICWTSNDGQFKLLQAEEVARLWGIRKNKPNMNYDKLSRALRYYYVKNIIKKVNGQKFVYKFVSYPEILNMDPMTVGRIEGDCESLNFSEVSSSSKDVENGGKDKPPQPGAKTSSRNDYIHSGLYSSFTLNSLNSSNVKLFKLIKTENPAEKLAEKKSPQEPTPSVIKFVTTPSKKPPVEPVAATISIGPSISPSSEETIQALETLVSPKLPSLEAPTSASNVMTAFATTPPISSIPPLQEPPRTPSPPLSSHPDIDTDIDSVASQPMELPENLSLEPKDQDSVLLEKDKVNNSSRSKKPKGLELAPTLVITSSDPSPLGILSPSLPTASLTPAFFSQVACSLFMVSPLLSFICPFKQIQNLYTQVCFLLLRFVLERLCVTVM
A digest of the protocol:
as §1

Another assay concerns the target T4, ELF3 (Homo sapiens, UniProt P78545 1-371).
T4 sequence: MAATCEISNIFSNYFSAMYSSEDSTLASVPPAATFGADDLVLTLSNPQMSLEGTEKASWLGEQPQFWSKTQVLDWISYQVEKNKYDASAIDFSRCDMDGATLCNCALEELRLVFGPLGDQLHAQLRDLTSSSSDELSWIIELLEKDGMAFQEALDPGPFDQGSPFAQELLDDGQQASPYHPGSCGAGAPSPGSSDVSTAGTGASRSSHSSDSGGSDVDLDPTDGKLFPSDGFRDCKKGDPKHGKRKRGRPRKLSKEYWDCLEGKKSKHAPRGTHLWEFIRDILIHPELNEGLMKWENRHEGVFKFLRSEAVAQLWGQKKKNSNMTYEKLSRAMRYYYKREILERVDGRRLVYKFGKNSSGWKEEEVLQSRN
A digest of the protocol:
as §1

Another assay deals with ETV1 (Homo sapiens, UniProt P50549 1-477). A digest of the protocol: as §1
A further assay concerns the target T5, ERF (Homo sapiens, UniProt P50548 1-548).
T5 sequence: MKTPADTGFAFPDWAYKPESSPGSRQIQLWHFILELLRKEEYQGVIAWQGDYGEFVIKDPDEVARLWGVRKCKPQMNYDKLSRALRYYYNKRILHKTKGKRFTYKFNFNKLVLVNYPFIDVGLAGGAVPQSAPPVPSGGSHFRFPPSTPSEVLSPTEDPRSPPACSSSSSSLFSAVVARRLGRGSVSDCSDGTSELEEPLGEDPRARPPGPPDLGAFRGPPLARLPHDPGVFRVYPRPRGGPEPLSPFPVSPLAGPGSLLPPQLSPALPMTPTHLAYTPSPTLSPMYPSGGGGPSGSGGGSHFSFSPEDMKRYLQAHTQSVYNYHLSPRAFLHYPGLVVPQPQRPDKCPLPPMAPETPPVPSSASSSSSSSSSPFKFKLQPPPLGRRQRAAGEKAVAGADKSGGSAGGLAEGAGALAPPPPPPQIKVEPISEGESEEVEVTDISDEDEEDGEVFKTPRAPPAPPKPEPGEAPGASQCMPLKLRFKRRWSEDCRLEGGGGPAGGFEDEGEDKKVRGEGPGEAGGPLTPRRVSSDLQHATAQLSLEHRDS
The gist of the method: as §1

For the next assay, the target named is T6, ETV3L (Homo sapiens, UniProt Q6ZN32 1-361).
T6 sequence: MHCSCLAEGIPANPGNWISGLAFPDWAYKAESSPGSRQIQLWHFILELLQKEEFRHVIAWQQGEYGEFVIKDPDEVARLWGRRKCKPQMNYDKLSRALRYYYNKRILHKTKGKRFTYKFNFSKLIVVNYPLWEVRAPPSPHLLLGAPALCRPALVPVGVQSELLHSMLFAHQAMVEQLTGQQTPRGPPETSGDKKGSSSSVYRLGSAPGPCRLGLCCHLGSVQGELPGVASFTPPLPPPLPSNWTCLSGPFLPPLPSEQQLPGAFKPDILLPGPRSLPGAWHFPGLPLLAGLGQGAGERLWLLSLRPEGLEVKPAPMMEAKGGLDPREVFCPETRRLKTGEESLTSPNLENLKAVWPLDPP
A digest of the protocol:
as §1

The next assay concerns the target T7, ETS2 (Homo sapiens, UniProt P15036 1-469).
T7 sequence: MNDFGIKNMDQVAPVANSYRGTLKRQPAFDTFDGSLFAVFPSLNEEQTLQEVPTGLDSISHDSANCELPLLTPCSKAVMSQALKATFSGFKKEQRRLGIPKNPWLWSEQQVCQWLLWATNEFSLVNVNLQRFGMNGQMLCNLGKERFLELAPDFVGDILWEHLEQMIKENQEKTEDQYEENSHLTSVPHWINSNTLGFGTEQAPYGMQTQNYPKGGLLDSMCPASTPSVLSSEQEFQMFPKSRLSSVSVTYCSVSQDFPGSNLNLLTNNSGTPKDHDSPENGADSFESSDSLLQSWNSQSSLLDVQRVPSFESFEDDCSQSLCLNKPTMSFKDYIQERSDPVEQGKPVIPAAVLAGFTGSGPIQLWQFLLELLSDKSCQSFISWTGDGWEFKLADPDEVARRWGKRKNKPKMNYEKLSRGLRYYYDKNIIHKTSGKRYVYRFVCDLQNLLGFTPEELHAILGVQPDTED
A digest of the protocol: as §1

In the next assay the target is T8, ETV7 (Homo sapiens, UniProt Q9Y603 1-341).
T8 sequence: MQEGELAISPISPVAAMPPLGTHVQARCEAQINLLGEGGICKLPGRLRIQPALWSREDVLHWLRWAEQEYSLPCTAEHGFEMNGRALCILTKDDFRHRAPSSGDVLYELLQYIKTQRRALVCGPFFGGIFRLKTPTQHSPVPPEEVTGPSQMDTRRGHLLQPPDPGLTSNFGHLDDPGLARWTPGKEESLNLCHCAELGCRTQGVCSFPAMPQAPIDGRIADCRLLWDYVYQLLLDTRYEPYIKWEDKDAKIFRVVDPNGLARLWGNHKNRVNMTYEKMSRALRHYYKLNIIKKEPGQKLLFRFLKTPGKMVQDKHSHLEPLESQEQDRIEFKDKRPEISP
The gist of the method: as §1

In a further assay the target is T9, ETV3 (Homo sapiens, UniProt P41162-2 1-143).
T9 sequence: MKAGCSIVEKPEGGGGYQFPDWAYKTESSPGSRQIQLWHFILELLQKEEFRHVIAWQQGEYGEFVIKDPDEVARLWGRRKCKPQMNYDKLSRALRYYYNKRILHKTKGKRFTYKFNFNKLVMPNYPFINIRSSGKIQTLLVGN
The gist of the method:
as §1

The target of another assay is ETV6 (Homo sapiens, UniProt P41212 1-452). A digest of the protocol: as §1
ETV6, sequence (P41212 whole entry): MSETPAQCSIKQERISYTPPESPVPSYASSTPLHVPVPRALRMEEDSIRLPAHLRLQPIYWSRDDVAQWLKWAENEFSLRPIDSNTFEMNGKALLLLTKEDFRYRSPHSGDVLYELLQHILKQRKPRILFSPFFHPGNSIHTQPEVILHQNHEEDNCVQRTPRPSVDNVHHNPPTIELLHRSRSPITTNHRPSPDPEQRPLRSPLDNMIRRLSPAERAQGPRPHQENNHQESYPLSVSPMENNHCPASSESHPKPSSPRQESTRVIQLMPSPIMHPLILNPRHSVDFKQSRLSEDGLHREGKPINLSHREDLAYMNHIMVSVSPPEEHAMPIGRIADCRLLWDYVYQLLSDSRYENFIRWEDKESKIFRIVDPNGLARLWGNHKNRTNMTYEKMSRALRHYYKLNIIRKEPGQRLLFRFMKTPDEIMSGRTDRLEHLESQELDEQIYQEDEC

ETV1, sequence (P50549 whole entry): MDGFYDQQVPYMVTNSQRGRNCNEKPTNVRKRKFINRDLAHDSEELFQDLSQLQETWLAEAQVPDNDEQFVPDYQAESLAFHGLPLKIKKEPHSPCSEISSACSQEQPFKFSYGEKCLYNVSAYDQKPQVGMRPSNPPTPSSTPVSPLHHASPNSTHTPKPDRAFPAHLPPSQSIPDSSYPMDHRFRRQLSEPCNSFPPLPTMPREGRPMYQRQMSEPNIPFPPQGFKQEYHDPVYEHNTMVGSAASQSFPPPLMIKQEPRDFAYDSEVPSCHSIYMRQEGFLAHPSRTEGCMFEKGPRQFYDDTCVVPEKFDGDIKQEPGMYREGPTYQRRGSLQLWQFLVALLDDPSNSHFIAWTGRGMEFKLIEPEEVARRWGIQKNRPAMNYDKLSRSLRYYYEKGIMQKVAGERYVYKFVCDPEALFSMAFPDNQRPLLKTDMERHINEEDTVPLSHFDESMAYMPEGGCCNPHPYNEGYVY
ELF1, sequence (P32519 whole entry, the tested form may be a part): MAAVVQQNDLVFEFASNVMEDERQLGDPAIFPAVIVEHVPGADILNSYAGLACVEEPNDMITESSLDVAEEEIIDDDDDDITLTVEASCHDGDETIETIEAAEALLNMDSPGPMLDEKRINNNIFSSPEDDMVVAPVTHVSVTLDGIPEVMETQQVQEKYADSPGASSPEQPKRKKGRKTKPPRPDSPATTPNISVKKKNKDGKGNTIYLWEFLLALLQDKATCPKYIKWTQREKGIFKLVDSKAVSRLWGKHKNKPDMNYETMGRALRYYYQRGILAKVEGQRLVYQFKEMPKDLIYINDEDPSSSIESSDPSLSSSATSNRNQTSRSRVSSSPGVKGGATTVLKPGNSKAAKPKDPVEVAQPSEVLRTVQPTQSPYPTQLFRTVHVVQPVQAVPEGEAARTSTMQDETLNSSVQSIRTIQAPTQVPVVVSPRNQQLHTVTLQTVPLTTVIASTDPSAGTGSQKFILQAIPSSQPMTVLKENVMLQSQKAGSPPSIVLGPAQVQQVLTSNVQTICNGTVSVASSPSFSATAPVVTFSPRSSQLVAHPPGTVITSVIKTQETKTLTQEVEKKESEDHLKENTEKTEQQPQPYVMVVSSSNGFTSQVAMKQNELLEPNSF
ELF4, sequence (Q99607 whole entry): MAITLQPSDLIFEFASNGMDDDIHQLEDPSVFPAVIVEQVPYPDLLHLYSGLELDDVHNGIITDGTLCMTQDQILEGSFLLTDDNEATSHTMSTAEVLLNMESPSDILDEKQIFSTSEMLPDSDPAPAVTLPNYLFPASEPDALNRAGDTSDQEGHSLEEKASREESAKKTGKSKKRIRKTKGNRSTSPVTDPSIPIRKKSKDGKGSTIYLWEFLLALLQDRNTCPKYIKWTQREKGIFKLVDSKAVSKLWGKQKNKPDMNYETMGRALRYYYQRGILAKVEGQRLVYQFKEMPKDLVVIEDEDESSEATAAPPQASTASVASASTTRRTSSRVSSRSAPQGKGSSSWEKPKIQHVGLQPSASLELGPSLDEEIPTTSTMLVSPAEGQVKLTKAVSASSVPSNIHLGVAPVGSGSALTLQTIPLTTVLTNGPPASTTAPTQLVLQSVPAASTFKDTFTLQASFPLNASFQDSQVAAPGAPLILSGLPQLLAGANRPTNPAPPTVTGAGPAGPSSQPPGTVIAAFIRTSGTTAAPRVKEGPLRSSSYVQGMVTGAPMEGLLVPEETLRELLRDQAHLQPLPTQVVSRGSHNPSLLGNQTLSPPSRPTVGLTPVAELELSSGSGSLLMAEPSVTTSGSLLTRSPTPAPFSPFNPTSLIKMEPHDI

AGCTAG: the binding signal was 1.06 fold enrichment (6-mer frequency, TF over GST control) in the assay with ELF1; 1.02 fold enrichment (6-mer frequency, TF over GST control) with EHF; 1.08 fold enrichment (6-mer frequency, TF over GST control) with SPI1; 1.08 fold enrichment (6-mer frequency, TF over GST control) with SPIC; 1.05 fold enrichment (6-mer frequency, TF over GST control) with ELF4; 1.01 fold enrichment (6-mer frequency, TF over GST control) in the assay with ELK4. Moreover, the binding signal with ELF3 is 1.1 fold enrichment (6-mer frequency, TF over GST control); with ETV1 it was 1.05 fold enrichment (6-mer frequency, TF over GST control); with ERF it was 1.08 fold enrichment (6-mer frequency, TF over GST control); in the assay with ETV3L it was 1.11 fold enrichment (6-mer frequency, TF over GST control); in the assay with ETS2 it was 1.07 fold enrichment (6-mer frequency, TF over GST control); with ETV7 it was 1.17 fold enrichment (6-mer frequency, TF over GST control). Also, the binding signal in the assay with ETV3 is 1.01 fold enrichment (6-mer frequency, TF over GST control); in the assay with ETV6, 1.03 fold enrichment (6-mer frequency, TF over GST control).
